Assay outcomes as filed in PubChem.
PAFAH1B2 inh = inhibitors of human PAFAH1B2; hit rate 1.2% among 340,000; P68402; AID 492953; recombinant PAFAH1B2, FP-rhodamine activity probe, fluorescence polarization; inhibition, % at 3.39 µM;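 active means inhibition above the mean of all tested compounds plus 3 SD, cut at about 24% in these data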
Target sequence (P68402 whole entry, looked up): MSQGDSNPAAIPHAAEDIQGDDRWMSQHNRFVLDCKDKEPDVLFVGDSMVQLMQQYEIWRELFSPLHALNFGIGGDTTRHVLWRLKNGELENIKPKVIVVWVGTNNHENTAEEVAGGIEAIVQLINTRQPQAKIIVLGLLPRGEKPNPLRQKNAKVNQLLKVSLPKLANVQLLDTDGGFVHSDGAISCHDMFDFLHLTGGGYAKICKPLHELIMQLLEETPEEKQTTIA
PAFAH1B3 inh = PAFAH1B3 (human) inhibition | Q15102 | recombinant PAFAH1B3, FP-rhodamine probe, fluorescence polarization | inhibition, % at 3.39 µM | hit rate 0.28% among 340,000 | AID 492972;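 active means inhibition above the screen-wide average of all tested compounds plus 3 SD, cut at about 25% in these data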
Target sequence (Q15102 whole entry, looked up): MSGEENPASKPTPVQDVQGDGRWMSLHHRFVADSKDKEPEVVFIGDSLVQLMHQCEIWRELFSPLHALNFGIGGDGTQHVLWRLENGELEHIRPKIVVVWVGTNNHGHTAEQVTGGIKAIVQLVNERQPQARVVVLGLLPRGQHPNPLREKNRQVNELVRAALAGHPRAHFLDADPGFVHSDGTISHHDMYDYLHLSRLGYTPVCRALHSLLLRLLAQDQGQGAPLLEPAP
pPAFAH FP inh = inhibitors of human plasma PAF acetylhydrolase (pPAFAH). Q13093. AID 463082. recombinant pPAFAH, FP-rhodamine probe fluorescence polarization. hit rate 1.5% among 330,000. inhibition, % at 3.39 µM;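 active means inhibition above the mean inhibition across the screen plus 3 SD, cut at about 25% in these data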;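 further: inhibitors block binding of the rhodamine activity-based probe so polarization drops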
PAFAH2 FP inh = inhibitors of human PAFAH2 | Q99487 | recombinant PAFAH2, FP-rhodamine activity probe, fluorescence polarization | inhibition, % at 3.39 µM | hit rate 0.99% among 340,000;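 active means inhibition above the mean over all tested compounds plus 3 SD, cut at about 30% in these data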;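 further: inhibitors block probe labeling of enzyme so polarization drops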
DSG3 Ab inh = inhibitors of pemphigus antibody binding to human desmoglein-3; DSG3-coupled beads, scFv-anti-DSG3-GFP binding, flow cytometry; hits give low values; binding (percent of control), % at 10 µM; hit rate 0.48% among 310,000;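 active means binding more than 3 SD below its plate's average and above zero; inconclusive means below that plate limit but binding exactly zero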;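 further: hits lower antibody fragment binding to DSG3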
M18AAP inhibitor = PfM18AAP enzyme inhibition; recombinant PfM18AAP, H-Glu-NHMec fluorogenic cleavage; inhibition, % at 7.35 µM; hit rate 1.2% among 290,000; AID 1822;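 active means inhibition above the campaign mean inhibition over all tested compounds plus 3 SD, cut at about 28% in these data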
PAFAH2 confirm = confirmation of human PAFAH2 inhibitors. inhibition, % at 3.39 µM. recombinant PAFAH2, FP-rhodamine activity probe, fluorescence polarization. shares compounds with PAFAH2 FP inh. hit rate 65% among 2,300;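 active means mean inhibition over three repeats above a set limit taken from the earlier primary screen, cut at about 30% in these data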;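 further: inhibitor blocks binding of rhodamine activity probe so polarization falls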
Numbers stand for hits; - = inactive; ? = inconclusive; . = not tested or not shown. Only some compounds are listed: those with a hit (about 3.8% of all), similar ones and a draw of the others.

SMILES	PAFAH1B2 inh	PAFAH1B3 inh	pPAFAH FP inh	PAFAH2 FP inh	DSG3 Ab inh	M18AAP inhibitor	PAFAH2 confirm
CCS(=O)(=O)c1ccc(O)c(NC(=O)COc2ccccc2)c1	-	-	-	48	-	-	44
CC1CCC(NC(=O)COC(=O)c2ccc3ncsc3c2)CC1 (configuration not stated)	-	-	-	82.7	-	.	69.2
CCN(CC)S(=O)(=O)c1cccc(NC(=O)COC(=O)c2cc(C)oc2C)c1	-	-	-	39.1	-	-	39.1
O=C(COC(=O)c1ccc(O)cc1O)NC1CCCCCC1	-	-	-	46.4	-	.	31.2
COc1ccc(C(=O)OCC(=O)NC2CCCCCCC2)cc1OC	-	-	-	86.6	.	.	78.0
O=C(COC(=O)c1ccc(CO)cc1)Nc1ccc2ccccc2c1	-	-	-	80	-	.	71
Cc1ccc(C(=O)OCC(=O)Nc2ncc(C(F)(F)F)cc2Cl)cc1NC(=O)c1ccco1	-	-	-	36	-	-	-
CCCCCCCCCCCC1=C(O)C(=O)C=C(O)C1=O	-	-	-	53	-	.	40
CS(=O)(=O)c1cccc(S(=O)(=O)N2CCCCCC2)c1	-	-	-	145	-	-	-
C[C@H]1CN([C@@H](C)CO)C(=O)CCCn2nncc2CO[C@H]1CN(C)S(=O)(=O)c1ccc(C#N)cc1	.	.	.	.	-	.	.
O=C(CN1CCN(C(=O)C2CCN(C(=O)/C=C/c3ccccc3)CC2)CC1)Nc1ccc(F)cc1	-	-	.	-	-	.	.
COc1ccc(C(=O)OCCOc2cccc(Cl)c2)cc1S(=O)(=O)N1CCOCC1	-	-	-	35	-	-	-
COc1ccc(C(=O)OCC(=O)NC2CCCC2)cc1OC	-	-	-	75.8	-	-	80.3
Cc1ccc(C(=O)OCC(=O)Nc2ccc3c(c2)OCCO3)cc1C	-	-	.	58.2	68.7	.	51.6
CC1CCCC(C)N1/N=C/c1ccc(N(C)C)cc1 (configuration not stated)	-	-	-	38.5	-	-	-
Cc1ccc(C(C)NC(=O)CSc2ccc(S(=O)(=O)N3CCOCC3)cn2)cc1C (configuration not stated)	-	-	-	-	-	.	.
N#Cc1c(-c2ccccc2)nc(SCC(=O)NC2CCCCC2)[nH]c1=O	-	-	-	-	-	-	.
Cc1cccc(OCCOC(=O)c2ccc(F)c(S(=O)(=O)N3CCOCC3)c2)c1	-	-	-	-	-	.	.
CCOc1ccccc1N1CCN(CC(=O)Nc2ccccc2C(=O)NC2CC2)CC1	-	-	-	-	-	.	.
CC(=O)OCC1=C(C(=O)O)N2C(=O)[C@@H](NC(=O)Cc3cccs3)[C@H]2SC1	-	-	-	39	-	-	-
O=S(=O)(c1ccc(NC(=S)N2CCCCC2CO)cc1)N1CCOCC1 (configuration not stated)	.	.	.	.	-	.	.
C=CCSc1nc2sc3c(c2c(=O)[nH]1)CC(C)(C)OC3	-	-	.	-	-	.	.
COC(=O)c1cc(S(=O)(=O)N2CCC(c3cc(OC)ccc3OC)C2)c[nH]1 (configuration not stated)	-	-	-	-	-	-	.
CN1C(=O)N(CC(=O)c2ccc3c(c2)OCO3)C(=O)C12CCCCC2	.	.	.	.	-	.	.
CC(=O)c1c(C)[nH]c(C(=O)OCC(=O)N2CCc3ccccc3C2)c1C	-	-	-	30	.	.	-
SMILES	PAFAH1B2 inh	PAFAH1B3 inh	pPAFAH FP inh	PAFAH2 FP inh	DSG3 Ab inh	M18AAP inhibitor	PAFAH2 confirm
O=C(Nc1ccsc1C(=O)O)c1ccc(Cl)cc1	-	-	-	31.3	-	-	-
CC1(C)CC(=O)C=C(NNC(=O)c2ccccc2O)C1	-	-	-	-	-	-	.
CCOc1ccc(NC(=O)COC(=O)c2ccc3c(c2)OCCO3)cc1	-	-	-	59.6	-	.	54.3
Cc1cccn2c(=O)c3cc(C(=O)NCCN4CCOCC4)c(=N)n(Cc4ccc(F)cc4)c3nc12	-	-	-	-	-	-	.
Cc1ccc(C(=O)OCC(=O)NC2CCCC2)cc1C	-	-	-	86.6	-	-	82.0
NC(=O)Nc1ccc(C(=O)OCC(=O)N2CCc3ccccc3C2)cc1	-	-	-	54	.	.	47
CS(=O)(=O)c1ccc(Cl)c(NC(=O)Cc2ccccc2F)c1	-	-	-	52	-	-	30
O=C(Cc1ccc([N+](=O)[O-])cc1)Oc1ccccc1	-	-	.	-	.	.	.
CCN1C(=O)CCN(C2CCCC2)c2nc(Nc3ccc(C(=O)NC4CCN(C)CC4)cc3OC)ncc21	-	-	.	-	-	.	.
Cc1ccc(S(=O)(=O)N2Cc3ccccc3CC2C(N)=O)cc1 (configuration not stated)	.	.	.	.	-	.	.
CCc1c(C)sc(NC(=O)c2cc(-c3ccc(OC)c(OC)c3)on2)c1C#N	-	-	-	-	-	-	.
CCOC(=O)Cc1csc(NC(=O)CSc2nnc(-c3ccc(F)cc3)o2)n1	-	-	-	-	-	-	.
COc1ccc(NC(=O)[C@@H](NS(=O)(=O)c2cccc(Cl)c2)C(C)C)cc1S(=O)(=O)N1CCOCC1	-	-	-	-	-	.	.
CN(C(=O)COC(=O)c1ccc2c(c1)OCO2)C1CCCCC1	-	-	-	67	-	.	67
CCOCCOC(=O)NCCCCCCNC(=O)OCCOCC	-	-	-	60	-	-	47
COc1cc(NC(=O)C(C)(C)C)c(C(=O)OCC(=O)Nc2cc(C)on2)cc1OC	.	.	.	.	-	.	.
Cc1cc(C)c(C)c(S(=O)(=O)N2CCC(C(=O)OCC(=O)N3c4ccccc4NC(=O)C3(C)C)CC2)c1C	-	-	-	-	-	-	.
S=c1[nH]nc(-c2ccco2)n1/N=C/C=C/c1ccco1	-	-	-	46	-	-	-
O=C(Nc1ccc(Cc2ccc(NC(=O)C3CC3)c(O)c2)cc1O)C1CC1	-	-	-	-	.	-	.
NC(=O)c1ccsc1NC(=O)C1CCN(S(=O)(=O)c2cccs2)CC1	-	-	-	-	-	.	.
Cc1ccc(NC(=O)CNC(c2ccccc2)c2ccccc2)c(F)c1	-	-	-	-	-	-	.
CN(C)C(=O)OCC1COc2ccccc2O1 (configuration not stated)	-	-	-	-	-	-	.
COc1ccccc1Nc1nc(N)nc(CSC(=S)N2CCCCC2)n1	-	-	-	37	-	-	-
Cc1cccc(C)c1NC1=C(Cl)C(=O)OC1OC(=O)c1ccccc1 (configuration not stated)	-	-	-	31	-	-	-
C[C@H](CO)N1C[C@H](C)[C@@H](CN(C)S(=O)(=O)c2ccc(-n3cccn3)cc2)OCc2cnnn2CCCC1=O	.	.	.	.	-	.	.
O=C(OCC(=O)N1CCc2ccccc2C1)c1ccc(O)cc1	-	-	-	47	.	.	30
